target: Cytochrome P450 3A4 (Homo sapiens) (UniProt P08684); assay: qHTS Assay for Activators of Cytochrome P450 3A4 (AID 885); details: recombinant CYP3A4, Luciferin-PPXE luminescence, 60 min; series mostly up to 57.1 µM; activity change, positive = activation: at the top concentration; also: nearly all actives have a fitted effect of over 65% in size
Summary of the method: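 Quantitative HTS format: compounds preincubated with 20nM human CYP3A4 and Luciferin-PPXE substrate at KM, reaction started by NADPH regeneration, stopped after 60 min, luciferase luminescence read 20 min later.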

Cytochrome P450 3A4 (Homo sapiens), sequence (P08684 whole entry, looked up): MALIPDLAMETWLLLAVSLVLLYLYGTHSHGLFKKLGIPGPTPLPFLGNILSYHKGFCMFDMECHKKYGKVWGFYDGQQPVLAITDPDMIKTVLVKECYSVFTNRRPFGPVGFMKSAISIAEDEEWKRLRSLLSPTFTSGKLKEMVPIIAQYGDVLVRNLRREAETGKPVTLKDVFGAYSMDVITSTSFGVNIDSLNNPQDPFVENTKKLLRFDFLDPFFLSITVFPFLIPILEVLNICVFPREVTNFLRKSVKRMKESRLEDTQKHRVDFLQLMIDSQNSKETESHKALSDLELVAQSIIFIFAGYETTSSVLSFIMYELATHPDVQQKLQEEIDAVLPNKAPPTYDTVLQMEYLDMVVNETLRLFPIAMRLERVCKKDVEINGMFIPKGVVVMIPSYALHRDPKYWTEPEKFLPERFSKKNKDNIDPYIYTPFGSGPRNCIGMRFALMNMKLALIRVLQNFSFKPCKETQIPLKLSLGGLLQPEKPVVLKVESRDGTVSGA

Activity change, positive = activation, inactive:
CCC1=C2CC[C@H]3C(=O)N(c4ccccc4)C(=O)[C@H]3[C@H]2[C@@]2(Cc3ccccc3)C(=NCCc3c[nH]c4ccccc34)OC(=O)N2C1=O -86.9%, CN1C[C@@H]2C(c3ccccc3)C3(c4cccnc4)CC2(C3)[C@H]1c1ccccc1 (some centres undefined) -93.1%, CCC1=C2CC[C@H]3C(=O)N(c4ccccc4)C(=O)[C@H]3[C@H]2[C@@]2(Cc3ccccc3)C(=O)N(CC(=O)OC)C(=O)N2C1=O -65.2%, CCC1=C(OC(=O)N(CC)CC)N2C(=O)OC(=NCC3CC3)[C@]2(Cc2ccccc2)[C@H]2C1=CC[C@H]1C(=O)N(CC)C(=O)[C@H]12 -113%, CCC1=C(OC(=O)N(CC)CC)N2C(=O)OC(=NCCOC)[C@]2(C)[C@H]2C1=CC[C@H]1C(=O)N(CC)C(=O)[C@H]12 -81.3%, C/C(CCN1CCCCc2nc(C)c(C)cc21)=N\O[C@@H](C)CN1CCCc2nc(C)c(C)cc21 -61.2% [at 11.4 µM], CCC1=C2CC[C@H]3C(=O)N(C)C(=O)[C@H]3[C@H]2[C@@]2(C)C(=NCc3ccccc3)OC(=O)N2C1=O -98%, NC(N)=NCCC[C@H](NC(=O)CC1(CC(=O)N2CCN(C3c4ccccc4NC(=O)c4ccccc43)CC2)CCCC1)C(=O)NCCn1c(=O)n(-c2ccccc2)n(-c2ccccc2)c1=O (some centres undefined) -97.6%, COCCN=C1OC(=O)N2C(=O)C3=C4C(C[C@H]5C(=O)N(c6ccccc6)C(=O)[C@H]5[C@H]4[C@@]12Cc1ccccc1)[C@H]1C(=O)N(c2ccccc2)C(=O)[C@H]1[C@H]3C (some centres undefined) -78%

From PubChem BioAssay (NCATS)
